# From the OligoGym collection
# Target: PRUNE
# Assay: pooled miR-30 sensor sort-seq; sequence = guide strand
# Details: shRNA
# Note: reference of the scale not given here.
row,Sequence,sensor-assay potency score (higher = more potent)
1,TATAGATAGTCTTCTGGTCTTT,-0.453
2,TTCCTTGTCCACTTGCTCCCTG,0.334
3,TTTATGAGAACAGTATACCAGA,-0.563
4,TATTCGTGCTACATGAGGCTGA,0.818
5,TTTCTCTCTAGCTTGAGGCAGG,-0.511
6,TAATAGTATAACAAAATGCAAA,-1.31

# Target: PSD4
# Assay: as above
# Details: shRNA
row,Sequence,sensor-assay potency score (higher = more potent)
1,TCTTCTTGCCGTCTGCATCTTG,-0.456
2,TTAAGCAGCATGATTGCACATG,-0.729
3,TTACCTCTCTATCCTCTCCAGT,-0.76
4,TAGCTAGCTTGTCTCCAGCTGG,-0.572
5,AAGGTGTGGAACATCTTCCAGC,-0.755
6,TCACTCTTTACTTCCTCGCCTG,-0.455
7,TTTTCTTCAAGGAACTTGGCTG,-0.084
8,TTGCGCTTCACCTTGGCCGTGG,0.0843
9,TGCACGTAGGTCTCGTAGCGGG,-1.25
10,TAAGGTGTGGAACATCTTCCAG,-1.04
11,TTTCCCTTGGGCACTCTCCTGG,-0.299

# Target: PSG2
# Assay: as above
# Details: shRNA
row,Sequence,sensor-assay potency score (higher = more potent)
1,TTCTTGTAGAAGCAGAGACTTT,-1.51
2,TTTCGGACAGCTGAAACCTATG,-1.61
3,ACAAGTAGAGGTTATCTCCTGA,0.66
4,TTTCTCGTCCACTATATGCAGG,-0.849
5,TTAAAAGTGATGCTGTGACCAG,-0.575
6,TAGAAGCAGAGACTTTGACTGT,-0.247
7,TAAAAGTGATGCTGTGACCAGG,-0.171
8,AAACCTATGAGTCATAGGGAGG,-1.86
9,TAGAGGTTATCTCCTGAACGGT,-0.865
10,TTGACTGTCAACGATGTGGAGC,-0.475

# Target: PSIP1
# Assay: as above
# Details: shRNA
row,Sequence,sensor-assay potency score (higher = more potent)
1,TTATACAACATTGTAGACTTTT,-0.451
2,TTAGTTACTAGTGCCTGCCTAT,0.32
3,TTCATGGTCGGTATCTTCCTTT,-0.126
4,TTAAGTTTTAGTGACTTCCTAA,-0.13
5,TATCTATCTCCCATAAACCTTC,-0.586
6,TTCAACATCAAACCTATGCTTA,0.354
7,TTGAAAATATGCTACAACCATG,-1.01
8,TTAATCTCAGCATGTATCCTTT,0.197
9,TTGATTGTTTAGTTGCTGCCTG,0.524
10,TTAGTCACATCCTCATTGCTGG,0.128
11,TTGACTTGAAAATTTCACTTTT,-0.471
